Screening data (PubChem)
The list is not random: actives were taken first. Their share in the collection is about 10%.
Luciferase inh = Firefly luciferase inhibition profiling of diverse chemical library using quantitative high-throughput screening; Luciferin 4-monooxygenase (Photinus pyralis), P08659; purified P. pyralis luciferase, luminescence, biochemical; Potency, µM (series often up to 115 µM), most hits filed as inhibitors; actives 2.5% (n = 76,000); also: nearly all actives have a fitted effect of over 65% in size
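Inhibitors were tested against purified firefly luciferase in a biochemical, low-substrate format (both substrates at 10uM) and luminescence measured with a CCD imager.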
HEK293 tox = Cytotoxic Profiling in HEK 293 Cell Line of Diverse Libraries Using Quantitative High-Throughput Screening; HEK 293 viability, ATP luminescence (CellTiter-Glo), 48-72 h; Potency, µM (series often up to 115 µM), for the others: at the top dose activity change, negative = cytotoxicity, actives largely listed as inhibitors; actives 6.6% (n = 94,000); AID 1345083, 2018; also: nearly all actives have a fitted effect of over 60% in size
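Cytotoxicity was scored by loss of ATP-coupled luminescence (CellTiter-Glo) in HEK 293 cells. Compound treatment ran 48 or 72 hr at 37 degree Celsius, 5% CO2, 95% humidity.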
hNpr1 antagonist = Natriuretic polypeptide receptor (hNpr1) antagonism - Primary qHTS; actives 1.6% (n = 76,000); Potency, µM (top dose mostly 46.3 µM), without a hit: top-dose activity change, negative = inhibition, actives largely listed as inhibitors; HEK293 hNpr1 GloSensor cGMP, ANP-stimulated luminescence; calls by dose curve; also: nearly all actives have a fitted effect of over 60% in size
Target sequence (P16066 whole entry, looked up): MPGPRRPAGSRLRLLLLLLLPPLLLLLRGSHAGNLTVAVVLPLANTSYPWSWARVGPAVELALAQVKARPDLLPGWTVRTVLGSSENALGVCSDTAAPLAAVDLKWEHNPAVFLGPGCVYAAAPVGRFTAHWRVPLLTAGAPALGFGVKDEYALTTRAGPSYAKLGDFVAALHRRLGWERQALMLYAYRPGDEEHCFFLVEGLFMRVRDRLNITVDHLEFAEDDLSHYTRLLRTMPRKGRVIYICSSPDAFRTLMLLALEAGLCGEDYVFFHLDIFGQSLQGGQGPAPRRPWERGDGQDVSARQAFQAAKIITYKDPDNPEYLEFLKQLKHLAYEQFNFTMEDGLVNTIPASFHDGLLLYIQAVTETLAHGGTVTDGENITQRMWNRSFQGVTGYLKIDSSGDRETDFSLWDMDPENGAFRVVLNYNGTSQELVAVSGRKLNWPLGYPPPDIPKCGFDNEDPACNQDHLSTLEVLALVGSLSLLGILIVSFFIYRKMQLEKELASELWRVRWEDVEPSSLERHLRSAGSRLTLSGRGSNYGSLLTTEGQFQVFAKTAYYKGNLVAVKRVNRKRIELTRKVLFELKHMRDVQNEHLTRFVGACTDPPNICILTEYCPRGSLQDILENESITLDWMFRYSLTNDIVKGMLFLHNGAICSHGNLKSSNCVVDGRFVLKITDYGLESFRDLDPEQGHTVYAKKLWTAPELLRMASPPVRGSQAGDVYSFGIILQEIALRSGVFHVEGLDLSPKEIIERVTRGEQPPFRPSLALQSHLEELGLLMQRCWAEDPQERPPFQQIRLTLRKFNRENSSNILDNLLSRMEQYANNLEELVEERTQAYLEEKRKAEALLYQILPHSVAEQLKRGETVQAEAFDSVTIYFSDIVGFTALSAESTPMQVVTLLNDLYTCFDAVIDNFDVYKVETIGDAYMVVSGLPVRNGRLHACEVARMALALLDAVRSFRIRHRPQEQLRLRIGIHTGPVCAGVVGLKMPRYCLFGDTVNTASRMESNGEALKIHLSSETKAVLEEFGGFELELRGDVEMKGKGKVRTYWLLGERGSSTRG
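Compound pre-incubated 30 min at room temperature on GloSensor-loaded HEK293 cells stably carrying hNpr1 and the pGS-40F cGMP biosensor. Stimulation uses hNppA at 0.1 nM final; luminescence is taken at baseline and 20 min post-agonist.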
3T3 cytotox = Cytotoxic Profiling in NIH 3T3 Cell Line of Diverse Libraries Using Quantitative High-Throughput Screening. NIH 3T3 viability, CellTiter-Glo ATP luminescence, 48-72 h. Potency, µM (highest dose often 96.7 µM), for inactives: at the highest dose activity change, negative = cytotoxicity, actives largely listed as inhibitors. actives 4.3% (n = 94,000). AID 1345082, 2018; also: nearly all actives have a fitted effect of over 55% in size
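Mouse fibroblast NIH 3T3 cells, 400 per well, received compound via pintool and were incubated for 48 or 72 hr prior to CellTiter-Glo ATP luminescence measurement.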
GPT2 inh = Primary qHTS assay for inhibitors of Glutamate pyruvate transaminase 2 (GPT2) | Alanine aminotransferase 2 (Homo sapiens), Q8TD30 | Recombinant GPT2, coupled pyruvate oxidase/HRP Amplex Red fluorescence | Potency, µM (titrated, usually from 57.7 µM), for the others: top-dose activity change, negative = inhibition, usual class: inhibitors | actives 0.25% (n = 100,000); also: nearly all actives have a fitted effect of over 60% in size
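Recombinant GPT2 (10ng/uL) with 250uM a-KG and 2mM L-alanine, 30 min at room temperature, in HEPES pH 7.5 buffer. Pyruvate detected by pyruvate oxidase/HRP/Amplex Red fluorescence after 30 min in the dark; AOA (50uM) as positive control.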
Starred values were filed as active, the others as inactive; i = inactive; u = inconclusive; x = no result given; [ ] = dose if it differs, or a comment. Unless noted, calls follow the shape of the dose curve; as a rule, active = well fitted curve in the direction sought with a large enough effect; inconclusive = small, poorly fitted or top-dose-only effect, or another doubt; inactive = no such curve, though single readings can be large; an effect the other way counts as inactive or inconclusive. % is scaled to controls: 0 for no effect and ±100 for the full control effect; potency is read from the fitted curve at half-maximal effect.

SMILES | Luciferase inh | HEK293 tox | hNpr1 antagonist | 3T3 cytotox | GPT2 inh
Cc1ccc2nc3c(n2c1)C(c1ccccc1OCCN(C)C)CC(=O)NC3 (centres undefined) | i | i | -1% | 0% | -5%
CC1(c2ccccc2)N(Cc2ccccc2F)C(=O)OC12CCN(C(=O)CCc1ccccn1)CC2 (centres undefined) | i | u | 3% | u | -5%
COc1ccccc1Nc1ccnc(N2CCCC(C(=O)NCc3ccc(Cl)cc3)C2)n1 (centres undefined) | x | 11µM* | x | u | i
COc1cccc(N2C(=O)NC(=NC3CCCC3)C23CCCN(CCC(C)C)C3)c1 (centres undefined) | x | u | x | 32µM* | i
Cc1cc(C)cc(C(=O)NC2CCN(c3cc(-c4ccc(F)cc4)[nH]n3)C2)c1 (centres undefined) | i | u | -11% | 45µM* | -21%
COc1ccccc1-c1cccc(C(=O)N2CCN([S+](=O)([O-])c3ccccc3)CC2)c1 | x | 32µM* | x | u | i
COc1ccc2ccc(OCc3nc(C(=O)N(C)CC4CCCO4)co3)cc2c1 (centres undefined) | u | u | -28% | u | i
OC[C@@H]1CN(Cc2ccco2)C[C@H]1c1nc(-c2ccncc2)no1 | u | u | -2% | -10% | i
N#Cc1ccc(CNC(=O)[C@@H]2Cc3nc[nH]c3CN2Cc2ccc(C(F)(F)F)cc2)cc1 | i | -27% | 1% | -30% | i
COCCC1(NS(=O)(=O)c2cccnc2)CCN(S(C)(=O)=O)CC1 | i | -13% | 2% | -7% | u
Cc1cn2nc(C(=O)Nc3ccc4c(c3)OCCO4)cc2c(N2CCCC2)n1 | i | u | -24% | u | i
CC(=O)N1CCC(N2C[C@H](O)C[C@H]2c2nc(-c3cccc(C)c3)no2)CC1 | 20µM* | u | -8%[70.6 µM] | u | -6%[88.5 µM]
O=C(C1CC1)N1CCCC(c2nn(-c3ccc(Cl)cc3)c(=O)[nH]2)C1 (centres undefined) | i | -8% | 10% | -21% | i
O=C1NCCCCCCN(Cc2ccncc2)[C@@H]2CN(S(=O)(=O)c3ccccc3)CC[C@H]12 | i | -25% | -3% | -18% | -3%
Cc1ccc(C(=O)N2CCCN(c3cc(-c4ccccc4)[nH]n3)CC2)cc1 | i | u | -9% | -30% | -23%
O=C(COc1ccccc1)Nc1ccc([C@@H](O)[C@H]2COCC(=O)N2Cc2ccc(F)cc2)cc1 | i | u | -5% | -18% | i
Cc1cc(CNC(=O)c2cccc(F)c2F)c2[nH]c(C)c(C)c2c1 | i | 35µM* | 5% | u | -1%
O=C(NCCN[S+](=O)([O-])c1ccccc1)c1cccc(-c2ccc(C(F)(F)F)cc2)c1 | x | 10µM* | x | 22µM* | -25%
COCCNC(=O)CCc1ccc2c(c1)CN(C(=O)NC(C)C)CCO2 | i | -21% | -1% | -8% | i
COc1ccc(CC(=O)NC2CCCc3c2[nH]c2c(Cl)cccc32)cc1OC (centres undefined) | i | 28µM* | u | 13µM* | i
O=C([C@@H]1C[C@H](F)CN1C(=O)Cc1ccc(OC(F)(F)F)cc1)N1CCCCC1 | x | -21% | x | -19% | i
O=C(Nc1cccc(-c2nnc3n2CCCC3)c1)c1cc(-c2ccccc2)n[nH]1 | 2.2µM* | 28µM* | u | -3% | i
O=C(NCC1CCN(c2cc(-c3ccc(Cl)cc3)[nH]n2)CC1)c1cc(C2CC2)[nH]n1 | u | u | u | 35µM* | u
Cn1nc(C2CCCC2)cc1NC(=O)c1ccc(Cl)cc1 | x | u | x | u | i
Cc1cccc(CC(=O)N2C[C@@H](CN3CCCN(C)CC3)[C@@H](CO)C2)c1 | i | -3% | 7% | -1% | -6%
SMILES | Luciferase inh | HEK293 tox | hNpr1 antagonist | 3T3 cytotox | GPT2 inh
Cc1cnc(C(=O)N[C@@H]2CCC[C@@H]2C(=O)NCc2cccs2)cn1 | i | i | 0% | i | -4%
COCC(=O)Nc1ccc(-c2noc([C@@H]3CCCN3CC(C)(C)C)n2)cn1 | i | 100µM* | -21%[70.6 µM] | u | -9%[88.5 µM]
CN1CCC(NC[C@H]2O[C@H](Cc3cc(-c4ccc(F)cc4)on3)CC[C@@H]2O)CC1 | i | u | u | 89µM* | 3%[88.5 µM]
CN(CC(=O)N1CCC(CCOc2ccc(F)cc2)C1)S(=O)(=O)c1ccc2c(c1)oc(=O)n2C (centres undefined) | i | 35µM* | u | u | i
CCOC(=O)C1CCN(C(=O)c2cn3ccnc(-c4ccc(OC)cc4)c3n2)CC1 | i | 79µM* | -21% | u | -1%
O=C(NCc1cccc(C(F)(F)F)c1)c1ccc2nnc(-c3ccc(Cl)cc3)n2c1 | x | 45µM* | x | 40µM* | -14%
Cc1ccccc1[C@@H]1CN(C(=O)CN(C)C2CCN(C)CC2)C[C@H]1C(=O)O | i | -2% | 12% | -18% | i[11.5 µM]
COc1cccc(C(=O)Nc2ccc3ncnc(N4CCCCC4)c3c2)c1 | i | u | -22% | u | i
O=C(Nc1cccc(C(F)(F)F)c1)c1nc2c(o1)CCN(Cc1ccc(F)cc1)CC2 | i | 28µM* | -30%[70.6 µM] | 28µM* | -39%[88.5 µM]
COc1cccc(CN(C(=O)CC(C)(C)C)C2CC(C(=O)N3CCNCC3)N(Cc3ccc4c(c3)OCO4)C2)c1 (centres undefined) | x | x | x | x | i
COc1cccc(NC(=O)C2(C)COCc3cnc(Nc4ccccc4)nc32)c1 (centres undefined) | i | 100µM* | -20%[70.6 µM] | 79µM* | i
CN(Cc1ccc(F)cc1)C(=O)C(C)(C)C | i | i | 16%[70.6 µM] | 1%[174 µM] | 2%[88.5 µM]
Cc1cc(CN(C)c2ccc(-c3nc(COc4ccccc4)no3)cn2)on1 | u | u | 16µM* | u | -8%
COc1ccc(F)cc1-c1cccc(C(=O)NCCNC(=O)c2cccnc2)c1 | x | u | x | 35µM* | x
c1cc(-c2cc(-c3ccc(N4CCOCC4)nc3)cn3cncc23)ccn1 | i | u | -11%[70.6 µM] | u | i
O=C(c1ccccc1Cl)N1CCCC(c2nn(-c3cccc(Cl)c3)c(=O)[nH]2)C1 (centres undefined) | i | 35µM* | 14% | 35µM* | 4%
COc1cccc(-c2ccc(C(=O)NCCN[S+](=O)([O-])c3cccc(C(F)(F)F)c3)cc2)c1 | x | 32µM* | x | u | x
O=C(NCc1ccccn1)C1CCCN(c2ccnc3ccnn23)C1 (centres undefined) | x | -21% | x | u | -57%
